The structures appear in SMILES notation. The whole screen tested about 320,000 compounds, of which about 7,600 (2.4%) were called active. Roughly 3% stayed inconclusive and do not appear here. The call rests on the fitted dose curve; in most records, active means well fitted activation curve with a large enough effect; inconclusive means small, poorly fitted or top-dose-only effect; inactive means no such curve, though single readings can be large or run the other way. Shown is part of a subset that was picked to be rich in actives. Entries that show only a call come without a potency.
Potency means the concentration at half of the fitted maximal effect.

This experiment can be described thus: qHTS Assay for NPC1 Promoter Activators. Further: nearly all actives have a fitted effect of over 60% in size. The settings on record: Huh7 NPC1 promoter luciferase reporter, 24 h; series mostly up to 9.22 µM. The text has this:
NIH Chemical Genomics Center [NCGC] NIH Molecular Libraries Probe Production centers Network [MLPCN] MLPCN Grant: MH089375-01A1 Assay Submitter (PI): Yiannis A. Ioannou NCGC Assay Overview: Niemann Pick Type C (NPC) is a rare neurodegenerative lipidosis that is characterized by lipid storage in the endosomal/lysosomal system. Treatment modalities for this devastating disease are currently non-existent due to the severe obstacles associated with accessing the central nervous system with proteins or genes. The majority of mutations causing NPC disease are missense mutations that are distributed throughout the length of the NPC1 protein, with the most prevalent being the I1061T allele. Although NPC1 mutant proteins may be functional, they are typically trapped in the ER due to misfolding. […] We have developed and optimized a cell based luciferase reporter assay in 1536 well format for the identification of up-regulators of the mutant NPC1 promoter.
The NPC1 promoter is cloned in front of the luciferase reporter gene, therefore NPC promoter activation results in luciferase expression. Frozen stock of the NPC1 promoter transfected Huh7 cells were obtained from the laboratory of Dr. Yiannis Ioannou (The Mount Sinai School of Medicine, New York, NY). Cells were propagated and maintained at NCGC in medium containing RPMI-1640 supplemented with 10% FBS, 2mM L-glutamine, and 50ug/ml penicillin/streptomycin. Cells were harvested in and plated for assays in OP-MEM I reduced-serum medium supplemented with 10% FBS. The Amplite luciferase reporter gene assay kit was purchased from ABD Bioquest and prepared/stored according to manufacturers recommendations. qHTS Assay Setup: 1.#Dispensed 5ul of Huh7 cells stably expressing NPC1-luciferase at a density of 1500 cells per well 1536-well plates. 2.#Incubate cells at 37C, 5% CO2, and 95% humidity for 2 hours. 3.#Transferred 23nl per well of compound in DMSO solution. 4.#Incubated at 37C, 5% CO2, and 95% humidity for 24 hours. 5.#Dispensed 3ul per well of Amplite reagent(ABD Bioquest) per well. 6.#Incubate at ambient for 10 minutes. 7.#Read using the luminescence protocol on the ViewLux plate reader (Perkin Elmer).
(In general: qHTS replaces the single test concentration by a dilution series.)
Turning to `CC(=O)Oc1ccccc1C(=O)Nc1ncc([N+](=O)[O-])s1`, the Potency was 501 nM (active).

Consider `CCOC(=O)c1ncn2c1[C@@H]1CCCN1C(=O)c1cc(OC)ccc1-2`, for which the Potency result is “inactive”. As for `CCOC(=O)c1c(-c2ccccc2)oc2ccc(OC(=O)N(C)C)cc12`, the entry is “inactive”. As for `CC[C@H]1CN2CCc3cc(OC)c(OC)cc3[C@@H]2C[C@@H]1C[C@H]1NCCc2cc(OC)c(OC)cc21`, the entry is “inactive”. The figure for `CN(C)C(=O)Oc1ccc2c(c1)O/C(=C\c1ccccc1)C2=O` is 1580 nM (active); for `CC(=O)NBr` it is “inactive”. In the case of `CC(=O)c1c(O)c(C)c(O)c(Cc2c(O)c3c(c(C(=O)/C=C/c4ccccc4)c2O)OC(C)(C)C=C3)c1O`, the Potency entry was “inactive”. Turning to `CN(C)c1ccc(NC(=O)CN2C3CCCC2CC(NC(=O)c2ccccc2)C3)cc1` (stereo not given), the Potency result is “inactive”. `CN(C)C(=O)Oc1ccc(OCc2cccc[n+]2C)cc1`: the Potency entry is “inactive”. As for `CNCC[C@H](Oc1ccc(C(F)(F)F)cc1)c1ccccc1`, the Potency result was “inactive”.
